Bioassay records as filed in PubChem.
This is a sample that favours compounds with a hit; in the whole collection about 21% have one here.
AMA1 RON2 block – AMA1-RON2 (P. falciparum) interaction inhibition. AlphaScreen AMA1-biotinylated RON2 peptide binding. Potency, µM (series often up to 58.2 µM), inactives show at the top dose activity change, negative = inhibition, actives largely listed as inhibitors. hit rate 0.2% among 360,000. AID 720542;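 note: potency is the fitted concentration of half-maximal effect; 0% = vehicle wells and -100% = peptide control; nearly all actives have a fitted effect of over 45% in size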
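AMA1 (3D7) with his tag at 25 nM final met compounds first, then biotinylated RON2 peptide at 25 nM; detection used donor plus acceptor beads, 10 µg/mL apiece, read by AlphaScreen after 30 min at room temperature.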
CHX counter – counter-screen for Shiga toxin inhibitors: cycloheximide protein synthesis inhibition. cell reporter, cycloheximide protein synthesis inhibition counterscreen. max response, %. hit rate 12% among 300,000. AID 2314; in the data active = max response mostly above about 13%, no sharp cut-off; inactive = mostly below about 14%; note: read at 38.3 µM for the half of the compounds with a filed dose; 0% is about no effect
Pf growth 48h – inhibits P. falciparum growth in the first generation, 48 h; hit rate 5.9% among 310,000; Potency, µM (doses to about 28.7 µM), for inactives: top-dose activity change, negative = inhibition, most hits filed as inhibitors; P. falciparum luciferase growth in erythrocytes, 48 h; note: potency is the fitted concentration of half-maximal effect; % is set by controls: 0 for no effect and ±100 for the full control effect
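Parasite viability was followed by luminescence of a genomically integrated firefly luciferase. Cultures held 0.1% parasitemia at 2% hematocrit (final), incubated under 5% CO2 at 37 C.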
Pf growth 96h – P. falciparum growth inhibition at 96 hour, primary screen for plastid delayed-death inhibitors; P. falciparum luciferase reporter growth, 96 h; Potency, µM (highest dose often 28.7 µM), for the others: at the highest dose activity change, negative = inhibition, actives largely listed as inhibitors; hit rate 6.9% among 320,000; AID 504834; note: potency is the fitted concentration of half-maximal effect; % is set by controls: 0 for no effect and ±100 for the full control effect
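Luminescence readout: decreased luciferase signal marks inhibited growth of reporter-expressing P. falciparum in infected red cells (2% hematocrit, 0.05% parasitemia final), exposed to compound two generations (96 h, 37 C, 5% CO2).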
HCV inh – HCV inhibition; Huh7.5.1 HCVcc-Cre infection, luciferase reporter, 44 h; Potency, µM (series often up to 41.8 µM), without a hit: at the top dose activity change, negative = inhibition, most hits filed as inhibitors; hit rate 3.4% among 340,000; AID 651820; note: potency is the fitted concentration of half-maximal effect; % is set by controls: 0 for no effect and ±100 for the full control effect
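Luciferase read-out (15 sec integration) after a 15 min room-temperature substrate step quantifies HCVcc-Cre infection. Cells, 1,000 per well, had compound added 4 h post-plating, then virus at ~0.5 moi, and were cultured 44 h.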
Shiga toxin inh – Shiga toxin inhibition; inhibition, % at 38.7 µM; Vero cells, Shiga toxin protein synthesis inhibition reporter; hit rate 9.2% among 290,000; in the data active = inhibition mostly above about 28%, no sharp cut-off; inactive = mostly below about 43%; note: 0% is about no effect
* hit, by the source's call; i = inactive; ? = inconclusive; nt = no result shown; [ ] = remark or other dose. Unless noted, calls come from the whole dose curve; as a rule, active = well fitted curve in the direction sought with a large enough effect; inconclusive = small, poorly fitted or top-dose-only effect, or another doubt; inactive = no such curve, though single readings can be large; an effect the other way counts as inactive or inconclusive.

SMILES	AMA1 RON2 block	CHX counter	Pf growth 48h	Pf growth 96h	HCV inh	Shiga toxin inh
COc1cc(OC)cc(-c2oc(=O)c3cc(OC)c(OC)cc3c2/C=C/c2ccc(F)cc2)c1	0%	nt	0%	?	13%	nt
O=C(NCc1ccc(F)cc1)c1ccc(S(=O)(=O)N2CCCC2)cc1	-11%	nt	nt	nt	nt	nt
O=C(CCCc1c[nH]c2ccccc12)N1CCCCCC1	-8%	20*	2%	5.9µM*	-2%	38
CN(CCOc1ccccc1)CC(=O)Nc1ccc(S(=O)(=O)N2CCCC2)cc1	-27%	-2	-37%	?	-26%	8
O=C(Nc1ccnn1C1CCN(Cc2ccccc2)CC1)C1CCCC1	-1%	-1	?	-8%	10%	26
CCN(c1ccccc1)S(=O)(=O)c1ccc(OC)c(NC(=O)c2cc(F)c(F)c(F)c2F)c1	6%	nt	nt	nt	-15%	nt
O=C(Nc1ccccc1)c1ccccc1I	nt	31*	nt	nt	nt	42*
O=C(N/N=C/C(Br)=C/c1ccccc1)c1cccs1	-1%	63*	254%	8%	-20%	123*
CN(CC(=O)Nc1cccc(S(=O)(=O)N2CCCCC2)c1)Cc1ccc(F)cc1	-4%	nt	13µM*	9.3µM*	?	nt
CC(/C=C1\SC(=S)N(NC(=O)c2ccc(C)cc2)C1=O)=C\c1ccccc1	-8%	-5	20%	8%	?	-11
COc1ccc(NC(=O)CSc2nc(C)cc(C)n2)cc1	4%	-7	8%	74%	-17%	-22
O=C(O)c1ccc(N/N=C/c2ccc(-c3ccccc3Cl)o2)cc1	-6%	50*	425%	-18%	7%	100*
Cc1cc(C)c(C)c(S(=O)(=O)NCc2ccc(C(=O)N3CCCCC3)cc2)c1C	-4%	22*	1µM*	0.41µM*	?	39
N/C(=N\OC(=O)CCc1ccccc1)c1ccc(Br)cc1	33%	38*	19%	0%	29%	71*
Cn1c2nc3ccccc3c-2nc2ccccc21	-9%	nt	nt	nt	nt	nt
Cc1cccc(NC(=O)CNC(=O)CSc2nc(N)cc(N)n2)c1C	-1%	nt	33%	7%	6%	nt
C[C@@H]1C(=O)OC2C[C@@]34[C@H]5C[C@@H](C(C)(C)C)[C@@]36C(O)C(=O)O[C@H]6O[C@@]4(C(=O)O5)[C@]21O (some centres not stated)	nt	4	nt	nt	nt	7
CC(=O)Cc1nsc(NC(=O)c2ccc(-c3cccc(C(F)(F)F)c3)o2)n1	10%	-2	17%	3%	5%	-4
O=C(CSc1ccccn1)N1CCN(c2ccccc2)CC1	-4%	35*	33%	nt	7%	35*
COc1ccc(Oc2ccc(-c3ccn[nH]3)cc2)cc1	-22%	32*	56%	97%	-12%	77*
COc1ccc(/C=C/C(=O)O/N=C(\N)c2ccccc2)cc1OC	-9%	36*	36%	?	-11%	28*
CCCc1nc2ccccc2c(=O)n1N	-21%	-3	nt	-31%	17%	-4
CCOC(=O)C1=C(C)NC(C)=C(C(=O)OCC)C1C(=O)OCC(=O)N1c2ccccc2CC1C (configuration not stated)	-1%	-3	nt	?	?	-7
COc1ccc(-n2nc3c(N4CCC(C(=O)NCc5ccccc5C)CC4)nnc(C)c3c2C)cc1	-2%	-11	?	?	11µM*	-5
OC(COc1ccc(Cl)cc1)CSc1ccccn1 (configuration not stated)	3%	27*	28%	?	0%	21
SMILES	AMA1 RON2 block	CHX counter	Pf growth 48h	Pf growth 96h	HCV inh	Shiga toxin inh
c1ccc(COc2cccc(CNCc3cccs3)c2)cc1	21%	24*	38%	?	29%	41
COc1nc(NCc2ccco2)nc(NC2CCCCC2)n1	-16%	26*	-13%	23%	-16%	42
Cc1ccc(Nc2nnc(SCC(=O)NCc3ccco3)s2)cc1	-10%	17	5.9µM*	?	7%	46
CCN1CCN(C(=O)c2ccc(CS(=O)(=O)Cc3ccccc3Cl)o2)CC1	-9%	nt	nt	nt	nt	nt
COc1ccc(C(=O)NCc2ccncc2)cc1S(=O)(=O)NCc1ccc(Cl)cc1	0%	nt	?	10µM*	-21%	nt
Cc1nc(-c2ccc(S(=O)(=O)NCc3cccnc3)s2)cs1	-11%	5	37%	4%	?	3
Cc1ccccc1OCC(=O)NNC(=O)CSc1nc(N)cc(N)n1	83%	-1	16%	8.3µM*	11%	-13
CCOC(=O)N1CCN(C(=O)C2CCC(=O)N(Cc3cccc(C(F)(F)F)c3)C2)CC1 (configuration not stated)	-2%	-2	?	?	nt	-7
O=C(NCC1COc2ccccc2O1)C1CCN(S(=O)(=O)c2ccc(Cl)cc2)CC1 (configuration not stated)	-6%	nt	?	?	11µM*	nt
CCCc1cc(=O)oc2cc(OCC(=O)Nc3ccc(S(N)(=O)=O)cc3)ccc12	0%	-1	21%	52%	18%	-3
O=C(Nc1ccc2c(c1)OCO2)c1cc(-c2ccc(O)cc2)on1	10%	40*	71%	18%	?	106*
CCCC1(CCC)NC(=O)N(CC(=O)Nc2ccc3c(c2)OCCO3)C1=O	-23%	nt	nt	nt	-1%	nt
CCOC(=O)c1cc(-c2ccc(C#N)cc2)nc2c1c(C)nn2CCC#N	2%	-1	?	nt	12%	-13
CN1C(=O)C(=Cc2cn(CC(=O)N3CCCC3)c3ccccc23)C(=O)N(C)C1=O	0%	-3	7%	3%	7%	-6
CCOc1ccc(C(C)=O)cc1CN1C(=O)NC2(CCCCCC2)C1=O	12%	-4	2.3µM*	4.7µM*	-1%	-3
NS(=O)(=O)c1ccc(NC(=S)Nc2ccn(Cc3cccc4ccccc34)n2)cc1	41%	-6	?	0%	10µM*	-3
